Hit rate of the full screen: of about 340,000 compounds, about 3,300 (0.97%) were called active. The entries come from a sample that favours actives as a whole. Values without a mark were called inactive.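 How the source made its calls: active means maximum activity change below -70%; inconclusive means maximum activity change from -70% to -50%; inactive means maximum activity change above -50%.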
Tested on: Potassium voltage-gated channel subfamily H member 2, brain isoform KCNH2 3.1 (human)
Test: qHTS for Inhibitors of KCHN2 3.1: Mutant qHTS
Details: U2OS KCNH2 3.1, thallium flux FluxOr; hits give low values
Description: Many antipsychotic drugs that inhibit the neurotransmitter dopamine also bind to hERG1 channel which might help explain their antipsychotic activity but also produces cardiac side effects. The discovery of the novel KCNH2 3.1 isoform offers a potential new target for the development of antipsychotic drugs without cardiac side effects. This proposal will use a high throughput thallium flux assay developed for KCNH2 to screen compounds that modulate the activity of KCNH2 3.1. The wild type KCNH2 channel will also be screened in parallel to help define the selective modulators of this KCNH2 3.1 potassium channel. The resulting compounds will be validated in electrophysiology experiments. The availability of animal models will allow future testing in vivo for effects on memory and other aspects of animal physiology linked with psychosis. NIH Chemical Genomics Center [NCGC] NIH Molecular Libraries Probe Centers Network [MLPCN] MLPCN Grant: MH096539 Assay Submitter (PI): James Barrow, Johns Hopkins University, Lieber Institute for Brain Development
U2OS cells were resuspended in cell media containing 10% fetal calf serum (FCS) at a concentration of 2 million cells / mL. The solution was treated with the mutant (3.1) virus at 1.77 x 10^8 / mL and allowed to incubate at room temperature in the dark. After 4 hours of incubation, DMEM + 10% fetal bovine serum (FBS) was added to the cell solution. Three microliter was then dispensed into a 1536 tissue culture treated black assay plates which were incubated overnight at 37 C. Two microliter of loading buffer (HBSS + HEPES + Red40 dye quencher + FluxOr dye) was added and the assay plates were incubated for 45 min at room temperature in the dark. […] A stimulation buffer was added to the plate and the second kinetic read (2 min) was obtained. The rate constant was calculated from the kinetic reads and normalized to the positive and negative DMSO controls.
On the % scale 0 is the no-effect control and ±100 the full control effect.

Row | SMILES | activity change
1 | O=C(C1CCN(C2CCN(Cc3cccc4c3OCO4)CC2)CC1)N1CCOCC1 | 1.54%
2 | COc1ccc(NC(=O)C2=CC(c3ccc(OC)c(OC)c3)=NS(=O)(=O)N2C)cc1 | -5.31%
3 | CCN(CC)CCNC(=O)c1ccc(NC(=O)c2cc(-c3ccncc3)nc3ccccc23)cc1 | 4.76%
4 | CC(C)Oc1ccc(CCc2nnc(SCC(=O)O)n2-c2ccccc2)cc1 | -77.9% (active)
5 | COc1ccc(C(CCNCc2ccccc2F)c2ccc(F)cc2)cc1 (stereo unspecified) | -100% (active)
6 | Cc1ccc(OS(=O)Nc2cccc3nccnc23)cc1 (stereo unspecified) | -73.2% (active)
7 | O=S(=O)(NC1CCCC1)c1ccc(-n2cnnn2)cc1 | 5.4%
8 | COc1ccc(-c2nc(N)ncc2-c2ccc(Cl)cc2)c(O)c1 | -191% (active)
9 | O=C(Cc1cccs1)Nc1nnc(C2CC2)s1 | -217% (active)
10 | CC(Oc1ccc(Cl)cc1)C(=O)OCC(=O)Nc1ncc(Cl)cc1Cl (stereo unspecified) | -101% (active)
11 | Cc1ccc(C(=O)N/C(=C\c2ccc(F)cc2)C(=O)NCCN2CCOCC2)cc1 | -89.5% (active)
12 | O=C(N/N=C/c1ccc2c(c1)OCO2)C(=O)N1CCCC1 | -5.78%
13 | C#CCN(C[C@@H]1[C@@H](OC(=O)NC2CC2)[C@@H](OC(=O)NC2CC2)Cn2c(=O)ccc(=O)n21)S(=O)(=O)c1ccc(C)cc1 | 0.102%
14 | CC1=C(C(=O)OC2CCCCC2)C(c2ccccc2F)NC(=O)N1 (stereo unspecified) | 8.03%
15 | COc1ccc(S(=O)(=O)NCC(c2ccc(C)cc2)N2CCN(C)CC2)cc1OC (stereo unspecified) | -2.06%
16 | COc1cccc(/C=C2\SC(=S)N(CCCC(=O)N3CCOCC3)C2=O)c1 | -1.71%
17 | NC(CSC(c1ccccc1)(c1ccccc1)c1ccc(-c2ccccc2)cc1)C(=O)O (stereo unspecified) | -0.906%
18 | O=C(CCCN1C(=O)C2C3C=CC(C3)C2C1=O)N1CCN(c2ccccc2)CC1 (stereo unspecified) | 7.28%
19 | O=C(COc1ccc([N+](=O)[O-])cc1Cl)Nn1cnnc1 | -17.4%
20 | COc1ccc(S(=O)(=O)N(C)C[C@H]2OCc3cnnn3CCCC(=O)N([C@H](C)CO)C[C@H]2C)cc1 | 11.2%
21 | COc1ccc(OC)c(NC(=O)C2CCCN2S(=O)(=O)c2ccc3c(c2)CC(C)N3C(C)=O)c1 (stereo unspecified) | 12.8%
22 | Cc1cc(C)c2c(=O)n3c(nc2c1)C(CC(C)C)NC(=O)c1cc2ccccc2cc1-3 (stereo unspecified) | -30.6%

Row | SMILES | activity change
23 | O=C(c1ccc(F)cc1)C1CCN(Cc2cn[nH]c2-c2ccccc2)CC1 | -104% (active)
24 | COCC(=O)N(C)C[C@H]1Oc2cc(Br)ccc2S(=O)(=O)N([C@H](C)CO)C[C@H]1C | -6.83%
25 | Cc1cc(C)n(S(=O)(=O)c2cccc([N+](=O)[O-])c2)n1 | 8.67%
26 | O=C(Nc1ccc2c(c1)nc1n2CCCCC1)c1cc(S(=O)(=O)N2CCOCC2)ccc1Cl | -83.4% (active)
27 | CC12C(=O)N(c3ccccc3)C(=O)C1C(c1ccccc1)N1CCCN12 (stereo unspecified) | 2.73%
28 | CC(=O)Nc1ccc(C=Cc2ccc([N+](=O)[O-])cc2)cc1 | -16.2%
29 | O=C(CSc1ncn[nH]1)Nc1nc2c(F)c(F)c(F)cc2s1 | -9.38%
30 | COc1ccc(-n2cc(CN(C)Cc3n[nH]c(=O)[nH]3)c(-c3cccc(F)c3)n2)cc1 | -14.7%
31 | N#CC1(Nc2ccc3c4c(cccc24)CC3)CCCCC1 | 0.638%
32 | COc1cccc(N2CC(NS(=O)(=O)c3cccs3)CC2=O)c1 (stereo unspecified) | -5.41%
33 | Cc1cccc(C(=O)NC2CCN(CC(=O)Nc3cccc(Cl)c3)CC2)c1 | -1.48%
34 | Cc1cccc(S(=O)(=O)N(C)C[C@@H]2OCc3cnnn3CCCC(=O)N([C@H](C)CO)C[C@@H]2C)c1 | 15.7%
35 | COc1ccc(C2C(C#N)=C(N)Oc3n[nH]c(C)c32)cc1CN1CCN(c2ccc(F)cc2)CC1 (stereo unspecified) | -93.4% (active)
36 | C[C@H]1CCC(=O)N([C@H](CSc2ccccc2)Cc2ccccc2)CC1 | 2.57%
37 | O=Nc1c(O)cc(O)c2ccccc12 | 4.37%
38 | COc1ccc(C(=O)C2CCCN(S(=O)(=O)c3cccc(C)c3)C2)c(C)c1 (stereo unspecified) | -2.34%
39 | CC(C)CC1C(=O)N(Cc2cn(Cc3ccco3)nn2)CCS(=O)(=O)N1Cc1ccc(-c2ccc(Cl)c(Cl)c2)cc1 (stereo unspecified) | -7.55%
40 | COc1ccc([C@H]2N[C@]3(CCCN(Cc4ccco4)C3=O)[C@H]3C(=O)N(C)C(=O)[C@@H]23)cc1 | -5.99%
41 | O=C(O)CCCN1C(=O)C2C3c4ccccc4C(c4ccccc43)[C@@H]2C1=O (stereo partly specified) | -134% (active)
42 | COc1cccc(-c2noc(C3CCCN(C(=O)c4ccc(F)cc4)C3)n2)c1 (stereo unspecified) | 16.8%
43 | O=S(=O)(c1cccs1)N1CCN(CCOc2ccccc2)CC1 | -99.6% (active)
44 | COC(=O)C(Cc1c[nH]c2ccccc12)NC(=O)CCNC(=O)c1ccco1 (stereo unspecified) | 3.09%

Row | SMILES | activity change
45 | C=CCNC(=O)COC(=O)c1ccccc1C(=O)N(C)C1CCCCC1 | -110% (active)
46 | O=C(Nc1cc(F)ccc1F)c1ccc2c(=O)n3c(nc2c1)CCC3 | -2.54%
47 | N#Cc1cccc(NC(=O)CCC2CCCC2)c1 | -4.75%
48 | O=C(Nc1ccc(N2CCCCC2)cc1)c1cc(S(=O)(=O)N2CCOCC2)ccc1F | -0.576%
49 | COc1ccc(F)c(-c2nc(CN3CCC(c4ccccc4)CC3)c(C)o2)c1 | -31.2%
50 | CC1=C(C(=O)N(C)C)CC(CC(=O)NCCN2CCOCC2)C(=O)N1Cc1ccccc1 (stereo unspecified) | -16.9%
51 | S=C1SCN(CCN2CCOCC2)CN1Cc1ccccc1 | -10.5%
52 | COC(=O)C[C@H]1C[C@@H]2c3cc(NC(=O)Nc4ccccc4)ccc3O[C@@H]2[C@@H](CO)O1 | 4.16%
53 | COc1ccc(-c2ccc(CN3C(CC(C)C)C(=O)N(Cc4cn(CC5CCCCC5)nn4)CCS3(=O)=O)cc2)cc1 (stereo unspecified) | -16.5%
54 | CCOc1ccc(CCNC(=O)COC(=O)c2ccc(C)c(S(=O)(=O)N3CCOCC3)c2)cc1OCC | 11.9%
55 | COc1ccccc1C(=O)Nc1ccnn1C1CCN(Cc2cnn(C)c2)CC1 | -32.4%
56 | O=C1CC[C@@H](C(=O)N2CSC[C@@H]2C(=O)Nc2ccc(C(F)(F)F)cc2)N1 | 0.48%
57 | CC(NC(=O)c1cc(-c2ccccc2)on1)c1ccccc1 (stereo unspecified) | -114% (active)
58 | O=C(C1CCCO1)N1CCN(C(=O)C23CC4CC(CC(C4)C2)C3)CC1 (stereo unspecified) | 3.39%
59 | COc1cc(NC(=O)c2[nH]cnc2C(N)=O)cc(C(=O)Nc2cccc(C(F)(F)F)c2)c1 | -24.6%
60 | Cc1nc2nc[nH]n2c(=O)c1NC(=O)c1cccc(OCC(C)C)c1 | -182% (active)
61 | C#CCOCCOCCOCCNc1nc(N2CCN(C(=O)C(Cc3ccc(O)cc3)n3cc(C(N)CC(C)C)nn3)CC2)nc(N2CCN(C(=O)C(Cc3ccc(O)cc3)n3cc(C(N)C(C)CC)nn3)CC2)n1 (stereo unspecified) | -9.18%
62 | Cc1cccn2c(CNCC(C)Oc3cccnc3)c(C(=O)N3CCOCC3)nc12 (stereo unspecified) | 1.22%
63 | CNC(=O)c1ccc(CN(C)C(=O)c2cc(C3CC3)nc3c2cnn3C(C)C)cc1 | 6.55%
64 | O=C(O)C(=Cc1ccc([N+](=O)[O-])cc1)CCc1ccccc1 | -2.12%
65 | CC1=C(C(=O)N2CCOCC2)CC(CC(=O)NCc2ccco2)C(=O)N1Cc1ccc(F)cc1 (stereo unspecified) | -24.5%
66 | C[C@H](CO)N1C[C@H](C)[C@@H](CN(C)C(=O)c2cccc(F)c2)Oc2cc(-c3cncnc3)ccc2S1(=O)=O | -2.89%

Row | SMILES | activity change
67 | COc1ccc(NC(=O)CN2C(=O)CSC2=O)cc1 | 5.91%
68 | Cc1cc(OCC(=O)NCC(O)c2ccccc2)c2c(C)c(C)c(=O)oc2c1 (stereo unspecified) | 29.5%
69 | Cc1ccc(S(=O)(=O)N2C[C@H]3C(=O)C[C@@H](c4cccc5ccccc45)N(S(=O)(=O)c4ccc(C)cc4)[C@H]3C[C@H]2c2ccc(Cl)cc2)cc1 | 5.42%
70 | CCOC(=O)Cn1c(=O)n(Cc2ccc(OC)cc2)c(=O)c2cccnc21 | -6.36%
71 | CCOC(=O)c1c(C)[nH]c(C)c1C(=O)COC(=O)/C=C/c1cccc([N+](=O)[O-])c1 | -1.51%
72 | O=C1c2ccccc2C(=O)N1CCCCCCN1C(=O)c2ccccc2C1=O | 6.18%
73 | Nc1nnc(SCC(=O)NCC(=O)Nc2ccc(F)c(F)c2F)s1 | -119% (active)
74 | Cc1cc(=O)oc2cc(NC(=O)C(C)Oc3ccccc3)ccc12 (stereo unspecified) | 16.9%
75 | CC1CN(C(=O)CCC(=O)NC2CCN(Cc3ccccc3)CC2)c2ccccc2O1 (stereo unspecified) | -0.725%
76 | CCc1ccc(S(=O)(=O)Nc2cc3c(cc2N2CCCCC2)n(C)c(=O)c(=O)n3C)cc1 | -8.37%
77 | Cc1ccc(S(=O)(=O)N2CCOCC2)cc1NC(=O)c1ccncc1 | 0.781%
78 | COc1cc(C=NC2CCCCC2)ccc1O | -7.89%
79 | CC1=C(C(=O)N2CCOCC2)CC(CC(=O)NCC2CCCCC2)C(=O)N1Cc1ccc(F)cc1 (stereo unspecified) | -12.1%
80 | NC1=CC(=O)C(=O)c2cccnc21 | -3.65%
81 | CN(C)C(CNC(=O)c1cc(Br)c(Br)s1)c1ccco1 (stereo unspecified) | -1.59%
82 | Cc1cc(C)c2nc(N(CCN(C)C)C(=O)/C=C/c3cccs3)sc2c1 | -103% (active)
83 | Cc1sc2nc(CC(N)=O)[nH]c(=O)c2c1-c1ccccc1 | 4%
84 | CCOCCCN(C)C1CCN(C(=O)c2oc3ccccc3c2NC(=O)Cc2cccc([N+](=O)[O-])c2)CC1 | -104% (active)
85 | COc1cccc(CNC(=O)CCC2CCCN(C(=O)c3ccoc3C)C2)c1 (stereo unspecified) | -8.72%
86 | COc1ccc(CCNC(=O)COC(=O)Cc2ccccc2F)cc1 | 8.82%

Source: PubChem BioAssay AID720553 (National Center for Advancing Translational Sciences (NCATS), 2013)
